# Legend:
# [1] = target: T1, Testis-specific serine/threonine-protein kinase 1 (Homo sapiens) (UniProt Q9BXA7); details: at 1 µM
# T1 sequence (whole entry): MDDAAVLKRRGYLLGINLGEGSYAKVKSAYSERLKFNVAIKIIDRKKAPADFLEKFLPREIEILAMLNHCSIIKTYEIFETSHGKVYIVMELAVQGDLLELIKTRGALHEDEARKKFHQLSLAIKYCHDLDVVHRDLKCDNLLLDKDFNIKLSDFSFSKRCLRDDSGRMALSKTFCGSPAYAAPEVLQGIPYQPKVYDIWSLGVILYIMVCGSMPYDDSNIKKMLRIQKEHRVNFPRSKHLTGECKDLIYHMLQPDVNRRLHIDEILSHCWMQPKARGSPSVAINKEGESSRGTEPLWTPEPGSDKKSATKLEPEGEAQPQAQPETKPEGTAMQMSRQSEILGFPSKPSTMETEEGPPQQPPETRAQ
# [2] = target: T1, Testis-specific serine/threonine-protein kinase 1 (Homo sapiens); details: at 10 µM
# [3] = target: T2, Testis-specific serine/threonine-protein kinase 2 (Homo sapiens) (UniProt Q96PF2); details: at 10 µM
# T2 sequence (whole entry): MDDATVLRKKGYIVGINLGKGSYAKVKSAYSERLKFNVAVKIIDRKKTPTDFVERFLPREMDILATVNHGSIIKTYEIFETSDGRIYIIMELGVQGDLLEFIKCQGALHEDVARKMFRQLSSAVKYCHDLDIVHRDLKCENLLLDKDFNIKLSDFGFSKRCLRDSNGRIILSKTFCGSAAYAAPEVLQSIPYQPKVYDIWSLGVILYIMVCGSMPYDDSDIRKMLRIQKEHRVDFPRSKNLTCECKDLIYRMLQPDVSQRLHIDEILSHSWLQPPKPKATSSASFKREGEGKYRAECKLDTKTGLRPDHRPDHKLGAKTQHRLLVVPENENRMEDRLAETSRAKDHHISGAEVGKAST
# [4] = target: T3, Tyrosine-protein kinase Tec (Homo sapiens) (UniProt P42680); details: at 1 µM
# T3 sequence (whole entry): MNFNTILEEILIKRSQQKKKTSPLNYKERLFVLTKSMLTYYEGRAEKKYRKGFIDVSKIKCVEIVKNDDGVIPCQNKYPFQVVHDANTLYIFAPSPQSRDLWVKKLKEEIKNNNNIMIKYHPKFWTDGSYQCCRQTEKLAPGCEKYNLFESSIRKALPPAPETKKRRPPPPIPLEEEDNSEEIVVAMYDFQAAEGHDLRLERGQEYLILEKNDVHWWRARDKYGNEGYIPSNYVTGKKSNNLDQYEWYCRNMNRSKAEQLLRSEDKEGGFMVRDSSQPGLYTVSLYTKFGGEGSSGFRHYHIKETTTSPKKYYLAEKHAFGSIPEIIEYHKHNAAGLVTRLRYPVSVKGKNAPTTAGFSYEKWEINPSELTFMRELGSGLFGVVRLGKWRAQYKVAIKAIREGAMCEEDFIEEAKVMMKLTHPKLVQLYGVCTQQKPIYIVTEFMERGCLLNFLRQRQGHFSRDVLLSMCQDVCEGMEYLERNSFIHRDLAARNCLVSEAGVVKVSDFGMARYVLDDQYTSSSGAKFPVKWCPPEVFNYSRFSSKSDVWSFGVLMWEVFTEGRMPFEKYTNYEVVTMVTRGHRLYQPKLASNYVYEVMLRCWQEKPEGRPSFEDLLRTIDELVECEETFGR
# [5] = target: T3, Tyrosine-protein kinase Tec (Homo sapiens); details: at 10 µM
# [6] = target: Angiopoietin-1 receptor (Homo sapiens) (UniProt Q02763); details: at 1 µM
# [7] = target: Angiopoietin-1 receptor (Homo sapiens) (UniProt Q02763); details: at 10 µM
# [8] = target: High affinity nerve growth factor receptor (Homo sapiens) (UniProt P04629); details: at 1 µM
# [9] = target: High affinity nerve growth factor receptor (Homo sapiens) (UniProt P04629); details: at 10 µM
# [10] = target: BDNF/NT-3 growth factors receptor (Homo sapiens) (UniProt Q16620); details: at 1 µM
# [11] = target: BDNF/NT-3 growth factors receptor (Homo sapiens) (UniProt Q16620); details: at 10 µM
# [12] = target: T4, Tyrosine-protein kinase TXK (Homo sapiens) (UniProt P42681); details: at 1 µM
# T4 sequence (whole entry): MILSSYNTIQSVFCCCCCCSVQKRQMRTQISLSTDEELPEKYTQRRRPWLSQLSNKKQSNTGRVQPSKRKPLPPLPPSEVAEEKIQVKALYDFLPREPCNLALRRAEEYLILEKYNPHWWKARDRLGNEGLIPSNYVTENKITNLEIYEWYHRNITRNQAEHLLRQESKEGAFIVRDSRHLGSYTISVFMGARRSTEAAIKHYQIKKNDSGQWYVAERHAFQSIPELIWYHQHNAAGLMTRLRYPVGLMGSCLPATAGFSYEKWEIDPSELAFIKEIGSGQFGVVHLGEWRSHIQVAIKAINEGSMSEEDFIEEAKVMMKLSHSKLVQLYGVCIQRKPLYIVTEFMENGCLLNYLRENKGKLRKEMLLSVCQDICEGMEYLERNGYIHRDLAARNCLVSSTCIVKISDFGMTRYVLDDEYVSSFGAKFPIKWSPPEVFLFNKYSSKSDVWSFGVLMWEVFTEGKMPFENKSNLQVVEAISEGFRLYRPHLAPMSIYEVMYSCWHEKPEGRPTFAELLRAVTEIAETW
# [13] = target: T4, Tyrosine-protein kinase TXK (Homo sapiens); details: at 10 µM
# [14] = target: T5, Serine/threonine-protein kinase ULK3 (Homo sapiens) (UniProt Q6PHR2); details: at 1 µM
# T5 sequence (whole entry): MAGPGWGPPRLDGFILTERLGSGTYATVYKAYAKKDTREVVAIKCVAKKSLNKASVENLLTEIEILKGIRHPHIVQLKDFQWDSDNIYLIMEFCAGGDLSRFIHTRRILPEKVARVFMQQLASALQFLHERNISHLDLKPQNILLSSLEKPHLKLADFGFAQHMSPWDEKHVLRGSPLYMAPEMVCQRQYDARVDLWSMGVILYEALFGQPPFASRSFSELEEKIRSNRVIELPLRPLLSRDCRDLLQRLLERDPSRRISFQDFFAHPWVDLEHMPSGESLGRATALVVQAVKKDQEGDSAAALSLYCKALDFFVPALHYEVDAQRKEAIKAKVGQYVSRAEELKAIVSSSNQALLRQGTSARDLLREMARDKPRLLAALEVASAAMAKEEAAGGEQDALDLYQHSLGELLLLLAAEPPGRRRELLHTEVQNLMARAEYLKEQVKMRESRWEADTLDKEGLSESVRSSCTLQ
# [15] = target: T5, Serine/threonine-protein kinase ULK3 (Homo sapiens); details: at 10 µM
# [16] = target: Serine/threonine-protein kinase WNK2 (Homo sapiens) (UniProt Q9Y3S1); details: at 1 µM;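 further: residual WNK2 kinase activity expressed as percent of uninhibited control, assayed in MOPS buffer at pH 7.0 containing EDTA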
# [17] = target: T6, Serine/threonine-protein kinase ULK2 (Homo sapiens) (UniProt Q8IYT8); details: at 1 µM
# T6 sequence (whole entry): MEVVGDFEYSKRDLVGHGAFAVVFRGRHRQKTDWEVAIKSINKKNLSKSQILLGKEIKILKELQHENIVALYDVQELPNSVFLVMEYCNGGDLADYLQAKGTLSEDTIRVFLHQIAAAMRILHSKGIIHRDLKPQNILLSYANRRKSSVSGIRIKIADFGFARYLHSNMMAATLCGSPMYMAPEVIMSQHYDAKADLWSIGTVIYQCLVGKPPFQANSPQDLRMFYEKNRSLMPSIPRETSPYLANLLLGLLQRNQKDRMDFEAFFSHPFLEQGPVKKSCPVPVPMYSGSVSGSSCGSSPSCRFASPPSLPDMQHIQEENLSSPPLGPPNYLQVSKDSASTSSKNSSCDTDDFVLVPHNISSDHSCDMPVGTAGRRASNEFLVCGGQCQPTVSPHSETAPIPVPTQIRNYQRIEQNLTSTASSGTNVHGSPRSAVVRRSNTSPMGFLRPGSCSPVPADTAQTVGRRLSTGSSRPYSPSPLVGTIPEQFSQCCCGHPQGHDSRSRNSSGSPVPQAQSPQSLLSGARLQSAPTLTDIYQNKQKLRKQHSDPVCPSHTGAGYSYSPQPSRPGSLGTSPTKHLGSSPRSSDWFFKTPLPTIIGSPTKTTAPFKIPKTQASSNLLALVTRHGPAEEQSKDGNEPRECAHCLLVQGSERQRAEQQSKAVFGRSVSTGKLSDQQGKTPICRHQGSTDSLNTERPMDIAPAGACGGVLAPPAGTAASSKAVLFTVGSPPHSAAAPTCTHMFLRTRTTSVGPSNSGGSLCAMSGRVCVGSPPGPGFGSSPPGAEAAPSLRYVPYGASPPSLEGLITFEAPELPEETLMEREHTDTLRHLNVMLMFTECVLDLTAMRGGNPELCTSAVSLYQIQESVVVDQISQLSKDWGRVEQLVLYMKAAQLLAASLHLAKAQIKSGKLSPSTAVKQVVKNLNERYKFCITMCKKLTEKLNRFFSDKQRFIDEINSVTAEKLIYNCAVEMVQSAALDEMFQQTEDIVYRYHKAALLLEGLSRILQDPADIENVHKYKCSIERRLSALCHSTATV
# [18] = target: T6, Serine/threonine-protein kinase ULK2 (Homo sapiens); details: at 10 µM
# [19] = target: Serine/threonine-protein kinase VRK2 (Homo sapiens) (UniProt Q86Y07); details: at 1 µM
# [20] = target: Serine/threonine-protein kinase VRK2 (Homo sapiens) (UniProt Q86Y07); details: at 10 µM
# Sequence of Serine/threonine-protein kinase WNK2 (Homo sapiens) (Q9Y3S1 whole entry): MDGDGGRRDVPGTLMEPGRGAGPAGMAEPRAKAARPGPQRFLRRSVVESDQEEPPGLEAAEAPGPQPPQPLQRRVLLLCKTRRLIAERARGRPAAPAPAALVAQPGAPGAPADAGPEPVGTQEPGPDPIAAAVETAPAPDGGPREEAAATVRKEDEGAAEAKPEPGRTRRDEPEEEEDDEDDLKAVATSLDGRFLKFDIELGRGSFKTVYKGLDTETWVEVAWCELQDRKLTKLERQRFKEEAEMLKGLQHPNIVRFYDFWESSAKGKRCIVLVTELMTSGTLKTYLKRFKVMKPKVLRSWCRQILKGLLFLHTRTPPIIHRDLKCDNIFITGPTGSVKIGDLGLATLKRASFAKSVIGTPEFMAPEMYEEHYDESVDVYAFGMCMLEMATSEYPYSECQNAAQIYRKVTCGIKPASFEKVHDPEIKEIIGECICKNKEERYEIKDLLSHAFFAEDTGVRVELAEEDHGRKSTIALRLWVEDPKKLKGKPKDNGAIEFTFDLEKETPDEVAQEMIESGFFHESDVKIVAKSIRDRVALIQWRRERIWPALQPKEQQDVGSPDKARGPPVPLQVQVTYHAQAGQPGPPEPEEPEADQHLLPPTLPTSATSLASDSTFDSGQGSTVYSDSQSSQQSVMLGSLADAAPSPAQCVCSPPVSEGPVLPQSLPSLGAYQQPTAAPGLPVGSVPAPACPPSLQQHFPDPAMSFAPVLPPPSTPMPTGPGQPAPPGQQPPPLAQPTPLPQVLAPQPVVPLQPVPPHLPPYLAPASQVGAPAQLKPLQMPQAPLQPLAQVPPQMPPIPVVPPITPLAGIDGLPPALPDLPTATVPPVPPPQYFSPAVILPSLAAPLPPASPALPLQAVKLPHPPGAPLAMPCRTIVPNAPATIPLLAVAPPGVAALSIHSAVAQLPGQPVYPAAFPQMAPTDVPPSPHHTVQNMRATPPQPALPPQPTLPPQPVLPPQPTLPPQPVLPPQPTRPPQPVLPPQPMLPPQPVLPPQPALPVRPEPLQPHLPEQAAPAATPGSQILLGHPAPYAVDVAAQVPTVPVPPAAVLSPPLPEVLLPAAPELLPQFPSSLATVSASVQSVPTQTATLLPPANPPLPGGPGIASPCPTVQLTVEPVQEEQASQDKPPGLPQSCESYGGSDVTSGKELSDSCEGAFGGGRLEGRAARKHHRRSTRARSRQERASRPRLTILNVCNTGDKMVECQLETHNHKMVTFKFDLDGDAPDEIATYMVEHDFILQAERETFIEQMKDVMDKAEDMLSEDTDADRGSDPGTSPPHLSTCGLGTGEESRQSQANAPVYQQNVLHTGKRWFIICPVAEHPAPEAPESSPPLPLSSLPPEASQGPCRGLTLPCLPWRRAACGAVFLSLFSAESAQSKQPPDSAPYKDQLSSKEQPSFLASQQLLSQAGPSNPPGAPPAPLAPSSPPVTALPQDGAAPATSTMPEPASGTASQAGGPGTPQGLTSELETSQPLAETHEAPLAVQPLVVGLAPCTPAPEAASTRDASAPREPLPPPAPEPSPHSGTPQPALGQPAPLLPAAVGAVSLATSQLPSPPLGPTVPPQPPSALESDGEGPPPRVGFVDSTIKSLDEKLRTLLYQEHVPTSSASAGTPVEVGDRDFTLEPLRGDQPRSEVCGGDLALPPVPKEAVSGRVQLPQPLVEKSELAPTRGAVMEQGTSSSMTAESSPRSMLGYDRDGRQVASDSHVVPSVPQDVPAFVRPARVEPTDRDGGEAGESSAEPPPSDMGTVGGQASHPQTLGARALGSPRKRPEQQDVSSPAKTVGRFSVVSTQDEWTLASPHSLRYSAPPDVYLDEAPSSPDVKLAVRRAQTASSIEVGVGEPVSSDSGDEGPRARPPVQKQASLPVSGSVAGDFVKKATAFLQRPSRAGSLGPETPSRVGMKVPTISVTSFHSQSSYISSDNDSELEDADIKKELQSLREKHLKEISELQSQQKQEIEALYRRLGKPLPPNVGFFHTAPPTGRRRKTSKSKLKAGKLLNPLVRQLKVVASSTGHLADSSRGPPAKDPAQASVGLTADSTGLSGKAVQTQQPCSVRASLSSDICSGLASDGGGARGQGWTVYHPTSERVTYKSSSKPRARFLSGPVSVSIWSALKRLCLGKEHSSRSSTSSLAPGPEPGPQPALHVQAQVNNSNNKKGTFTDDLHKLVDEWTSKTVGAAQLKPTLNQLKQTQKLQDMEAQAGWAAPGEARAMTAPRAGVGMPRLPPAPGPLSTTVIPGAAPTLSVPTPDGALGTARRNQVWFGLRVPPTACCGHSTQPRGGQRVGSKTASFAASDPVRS
# Sequence of Serine/threonine-protein kinase VRK2 (Homo sapiens) (Q86Y07 whole entry): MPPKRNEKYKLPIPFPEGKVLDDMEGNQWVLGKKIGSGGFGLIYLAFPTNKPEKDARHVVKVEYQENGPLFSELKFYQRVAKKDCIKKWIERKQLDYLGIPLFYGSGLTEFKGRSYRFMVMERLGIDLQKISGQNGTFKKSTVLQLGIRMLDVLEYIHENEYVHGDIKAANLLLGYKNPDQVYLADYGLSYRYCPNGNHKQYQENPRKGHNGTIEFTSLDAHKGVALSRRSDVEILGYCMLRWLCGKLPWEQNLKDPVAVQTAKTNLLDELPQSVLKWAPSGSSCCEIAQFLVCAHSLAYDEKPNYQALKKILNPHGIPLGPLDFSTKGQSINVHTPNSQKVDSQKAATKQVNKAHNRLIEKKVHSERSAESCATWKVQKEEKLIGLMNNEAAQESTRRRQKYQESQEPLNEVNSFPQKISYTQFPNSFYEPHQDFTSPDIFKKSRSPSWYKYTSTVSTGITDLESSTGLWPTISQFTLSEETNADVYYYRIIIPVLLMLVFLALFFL
# Sequence of BDNF/NT-3 growth factors receptor (Homo sapiens) (Q16620 32-822 limits assumed): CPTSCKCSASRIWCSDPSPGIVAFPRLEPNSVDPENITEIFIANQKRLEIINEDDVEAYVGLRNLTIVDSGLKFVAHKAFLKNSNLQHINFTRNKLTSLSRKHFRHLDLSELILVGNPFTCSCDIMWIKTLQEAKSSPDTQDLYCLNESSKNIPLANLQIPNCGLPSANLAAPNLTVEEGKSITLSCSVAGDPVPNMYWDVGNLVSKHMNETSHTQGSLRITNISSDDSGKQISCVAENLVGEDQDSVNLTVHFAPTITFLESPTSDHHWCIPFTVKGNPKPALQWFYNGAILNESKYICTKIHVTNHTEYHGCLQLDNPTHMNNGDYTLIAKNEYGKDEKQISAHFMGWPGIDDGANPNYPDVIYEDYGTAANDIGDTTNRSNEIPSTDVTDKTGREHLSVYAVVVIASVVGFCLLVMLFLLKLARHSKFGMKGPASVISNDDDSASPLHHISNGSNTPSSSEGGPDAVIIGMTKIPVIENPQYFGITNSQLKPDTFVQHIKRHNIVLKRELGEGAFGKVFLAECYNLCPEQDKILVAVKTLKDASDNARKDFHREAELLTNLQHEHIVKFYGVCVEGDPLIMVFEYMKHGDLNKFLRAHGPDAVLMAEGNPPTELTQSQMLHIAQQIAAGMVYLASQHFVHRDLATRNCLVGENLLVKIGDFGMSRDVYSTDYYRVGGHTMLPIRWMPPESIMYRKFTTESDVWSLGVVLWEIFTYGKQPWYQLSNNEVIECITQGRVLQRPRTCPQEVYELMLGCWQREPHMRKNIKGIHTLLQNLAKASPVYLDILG
# Sequence of Angiopoietin-1 receptor (Homo sapiens) (Q02763 whole entry): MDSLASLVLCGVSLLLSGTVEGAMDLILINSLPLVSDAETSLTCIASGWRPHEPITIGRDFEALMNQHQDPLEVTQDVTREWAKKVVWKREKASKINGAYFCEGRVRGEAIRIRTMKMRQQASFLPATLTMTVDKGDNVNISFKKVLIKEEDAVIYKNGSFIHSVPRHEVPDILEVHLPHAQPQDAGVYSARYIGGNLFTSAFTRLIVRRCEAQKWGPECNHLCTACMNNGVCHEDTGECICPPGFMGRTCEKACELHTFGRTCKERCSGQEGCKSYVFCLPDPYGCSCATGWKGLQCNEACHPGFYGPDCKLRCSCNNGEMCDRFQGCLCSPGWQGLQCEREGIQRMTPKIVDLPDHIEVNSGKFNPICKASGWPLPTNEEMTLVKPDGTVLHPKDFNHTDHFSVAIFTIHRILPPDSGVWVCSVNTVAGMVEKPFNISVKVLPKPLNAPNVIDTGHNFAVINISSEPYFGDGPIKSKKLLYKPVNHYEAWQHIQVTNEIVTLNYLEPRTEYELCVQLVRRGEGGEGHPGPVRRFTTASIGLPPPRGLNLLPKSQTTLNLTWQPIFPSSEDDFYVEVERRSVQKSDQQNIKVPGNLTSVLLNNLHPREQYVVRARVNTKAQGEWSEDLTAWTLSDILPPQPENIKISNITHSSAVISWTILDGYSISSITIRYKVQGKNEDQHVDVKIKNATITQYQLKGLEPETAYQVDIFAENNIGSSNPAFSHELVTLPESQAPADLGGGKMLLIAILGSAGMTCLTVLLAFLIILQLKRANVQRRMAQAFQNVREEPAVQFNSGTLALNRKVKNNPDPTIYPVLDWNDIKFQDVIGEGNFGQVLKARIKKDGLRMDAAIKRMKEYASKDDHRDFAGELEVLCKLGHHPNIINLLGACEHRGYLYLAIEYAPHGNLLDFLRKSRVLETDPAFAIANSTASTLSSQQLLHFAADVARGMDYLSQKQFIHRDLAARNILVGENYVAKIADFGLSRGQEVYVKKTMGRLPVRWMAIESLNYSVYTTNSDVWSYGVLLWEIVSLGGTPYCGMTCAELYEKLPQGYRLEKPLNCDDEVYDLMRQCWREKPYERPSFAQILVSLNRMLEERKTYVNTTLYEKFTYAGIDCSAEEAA
Structure (SMILES),residual activity [1] [%],residual activity [2] [%],residual activity [3] [%],residual activity [4] [%],residual activity [5] [%],residual activity [6] [%],residual activity [7] [%],residual activity [8] [%],residual activity [9] [%],residual activity [10] [%],residual activity [11] [%],residual activity [12] [%],residual activity [13] [%],residual activity [14] [%],residual activity [15] [%],residual activity [16],residual activity [17] [%],residual activity [18] [%],residual activity [19],residual activity [20] [%]
Cc1cc(Nc2nc(-c3ccccc3)nc3ccccc23)n[nH]1,72,25,67,38,4,77,6,-2,-1,1,0,30,2,29,4,74% (inactive),–,–,–,–
COc1cc2ncnc(N3CCN(C(=O)Nc4ccc(Oc5ccccc5)cc4)CC3)c2cc1OC,88,76,117,83,98,69,69,71,30,39,44,108,119,97,90,84% (inactive),100,100,94% (inactive),86
O=C1NC(=O)/C(=C/c2ccc3c(c2)OC(F)(F)O3)S1,99,91,97,83,80,94,85,86,60,44,24,109,104,105,89,114% (inactive),106,97,112% (inactive),97
c1ccc(-c2n[nH]c3c2oc2ccccc23)cc1,–,82,96,–,76,83,58,32,2,45,-3,97,73,–,71,114% (inactive),–,86,99% (inactive),77
CN(C)CCCn1cc(C2=C(c3c[nH]c4ccccc34)C(=O)NC2=O)c2ccccc21,86,37,–,113,65,120,60,48,13,36,14,–,79,101,61,120% (inactive),110,88,119% (inactive),76
COc1ccc(S(=O)(=O)N(CCO)c2ccccc2CN(C)C/C=C/c2ccc(Cl)cc2)cc1,97,81,86,102,36,118,66,87,47,86,61,94,67,93,95,100% (inactive),113,94,102% (inactive),80
Nc1cccc(-c2cc3c(Oc4cccc(O)c4)ncnc3[nH]2)c1,101,71,78,17,0,18,1,61,6,74,44,27,3,31,6,88% (inactive),–,76,100% (inactive),89
CC(=O)c1ccc(N2CCOCC2)cc1O,98,94,104,104,91,79,83,–,–,84,108,85,86,106,90,–,106,90,107% (inactive),96
COc1cc2ncnc(Nc3ccc(Oc4ccccc4)cc3)c2cc1OC,95,93,111,40,10,–,–,135,82,102,147,56,34,96,79,92% (inactive),109,95,99% (inactive),73
Cn1cc(/C=C2\C(=O)Nc3ccc(S(N)(=O)=O)cc32)c2ccccc21,19,14,72,52,6,86,73,1,1,23,-12,75,47,19,4,111% (inactive),43,24,114% (inactive),93
COc1ccc(C(=O)Nc2sc3c(c2C(N)=O)CCCC3)cc1OC,94,75,85,89,86,79,59,58,76,70,71,93,73,99,84,104% (inactive),102,92,107% (inactive),85
N#CC(C#N)=C(N)/C(C#N)=C/c1ccc(O)cc1,98,96,–,90,88,84,74,121,119,99,116,78,67,100,92,–,–,–,100% (inactive),94
Cn1nc2c3c(cccc31)C(=O)c1ccccc1-2,100,79,76,90,69,104,79,46,9,–,66,82,61,89,84,93% (inactive),–,104,92% (inactive),77
CO[C@H]1C[C@@H]2CC[C@@H](C)[C@@](O)(O2)C(=O)C(=O)N2CCCC[C@H]2C(=O)O[C@H]([C@H](C)C[C@@H]2CC[C@@H](O)[C@H](OC)C2)CC(=O)[C@H](C)/C=C(\C)[C@@H](O)[C@@H](OC)C(=O)[C@H](C)C[C@H](C)/C=C/C=C/C=C/1C,86,80,106,96,90,79,96,89,41,102,–,109,111,100,94,96% (inactive),91,98,97% (inactive),97

# Reference: ChEMBL document CHEMBL2218924, “A broad activity screen in support of a chemogenomic map for kinase signalling research and drug discovery” (Biochem J, 2013)
